Holding throughout (assay): NCI-60 one-dose screen, 48 h (100 = growth as untreated, 0 = no growth, -100 = all killed)
Common to all, as to details: 10 µM unless noted

Test [1] relates to SR leukemia.
For test [2], the system named is RPMI-8226 leukemia.
For test [3], the system named is OVCAR-8 ovarian.
Test [4] relates to OVCAR-5 ovarian.
Test [5] deals with OVCAR-4 ovarian.
For test [6], the system named is SK-OV-3 ovarian.
Test [7] deals with IGROV1 ovarian.
Test [8] deals with OVCAR-3 ovarian.
For test [9], the system named is HS 578T breast.
In test [10] the test system is NCI/ADR-RES ovarian.
Test [11] has as its system T-47D breast.
Test [12] has as its system BT-549 breast.
Test [13] concerns MDA-MB-435 melanoma.
The subject of test [14] is SW-620 colon.
Test [15] deals with MCF7 breast.
Test [16] has as its system HCT-116 colon.
Test [17] deals with HCC-2998 colon.
Test [18] deals with KM12 colon.

This is part of a sample that, as a whole, favours compounds with a hit. Of some 83,000 tested, about 20% had one in any assay.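 Treatment: one concentration, 48 hours, 96-well format. Scoring: percent growth, with anything below 10 considered active.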 A number with no mark means an inactive call. Calls of active or inactive are those of the source.

`CNC(=O)c1cc(N2CCc3cc(NC(=O)Nc4ccc(Cl)c(C(F)(F)F)c4)ccc32)ccn1`: the growth in [1] is 45.8%; in test [2] it was 33.6%; in test [3], 62.8%; in [4] it was 106%; in test [5], 55.9%; in test [6], 86.6%. For the same compound, the growth in test [7] is 57.8%; in test [8], 51.9%; in test [9], 44.8%; in test [10], 55%; in [11], 49.2%; in test [12], 72.3%. The growth in test [13] was 53.3%; in test [14] it was 88.2%; in test [15], 29.8%; in test [16], 39.4%; in [17] it was 53.7%; in test [18] it was 17%.
For `ClC(Cl)c1nc(-c2ccco2)n2nc(-c3ccccc3)cc2n1`, the growth in [1] is 87.3%; in test [2], -25.5% (active); in [3], 31.7%; in test [4] it was 2.76% (active); in test [5], 36.6%; in test [6] it was 51%. Further, the growth is 76.9% in test [7]; -29.9% (active) in [8]; -2.15% (active) in test [9]; 4.02% (active) in test [10]; 32.8% in test [11]; 87.7% in test [12]. In addition, the growth in [13] was 24.9%; in [14], 8.35% (active); in test [15] it was 1.38% (active); in test [16], 2.94% (active); in test [17], -53.5% (active); in test [18], -27.4% (active).
For the compound `COc1cc(OC)c(/C=C/S(=O)(=O)Cc2ccc(OC)c(NC(=O)CCC(=O)NO)c2)c(OC)c1`, the growth in [1] was 14.2%; in test [2] it was 16.9%; in test [3], 17.2%; in test [4], 33.9%; in test [5], 45.3%; in test [6] it was 32.6%. The growth in test [7] was 13.4%; in [8], 6.69% (active); in test [9], 16.2%; in test [10] it was 10.2%; in [11], 86.4%; in test [12], 14.5%. Further, the growth was -2.23% (active) in [13]; 21.7% in [14]; 11.9% in test [15]; 3.5% (active) in test [16]; 10.3% in [17]; 7.24% (active) in test [18].
In the case of `Cc1ccc(-c2cc3nc(C(Cl)Cl)nc(-c4ccco4)n3n2)cc1`, the growth in test [1] was 82.4%; in [2], -29.4% (active); in test [3] it was 18.3%; in test [4], 2.3% (active); in [5], 36%; in test [6] it was 24.2%. Moreover, the growth in [7] was 64.5%; in [8], -36.3% (active); in [9], -2.05% (active); in [10], 3.8% (active); in test [11], 21.2%; in [12], 86.5%. Further, the growth is 18.1% in test [13]; 8.55% (active) in test [14]; 3.51% (active) in test [15]; 1.68% (active) in test [16]; -50% (active) in test [17]; -21.3% (active) in test [18].
`CNC(=O)c1c(NC(=O)c2cccc(C(F)(F)F)c2F)sc2c1CCC(=O)C2`: the growth in test [1] was 20%; in test [2] it was -0.669% (active); in [3] it was 16.8%; in [4] it was 4.83% (active); in [5], 8.78% (active); in [6] it was 4.35% (active). Also, the growth is 10.5% in [7]; 12.5% in test [8]; 8.98% (active) in test [9]; 7.77% (active) in [10]; 13.8% in [11]; 21.3% in test [12]. Besides, the growth in test [13] is 11.9%; in test [14] it was 14.2%; in test [15] it was 6.33% (active); in test [16], 5.58% (active); in test [17], 25.2%; in test [18], 3% (active).
Turning to `C[C@@H](Nc1ncnc2ccc(-c3cnc(Cl)c(NS(C)(=O)=O)c3)cc12)c1ccccc1`, the growth was 47.6% in test [1]; 23.9% in test [2]; 75.9% in test [3]; 38.4% in [4]; 58.3% in test [5]; 55.6% in test [6]. Besides, the growth in test [7] was 3.14% (active); in [8] it was 44.6%; in test [9], 27.1%; in test [10], 85%; in [11] it was 9.4% (active); in test [13], 60.9%. Moreover, the growth in [14] was 67.7%; in [15] it was 21.3%; in test [16], 61%; in [17] it was 70.6%; in test [18], 89.3%.
For the compound `C#Cc1nc(C(=O)NCCC(=O)Nc2ccc(NC(=O)c3ccc(/C=C/C(=O)c4nccn4C)cc3)cc2)cs1`, the growth was 0.901% (active) in test [1]; -33% (active) in [2]; 22.3% in test [3]; 50.9% in test [4]; 61.8% in test [5]; 86.3% in [6]. Moreover, the growth in [7] is -25.5% (active); in test [8], -11.5% (active); in test [9] it was 86.7%; in test [10], 49.2%; in [11], 49.3%; in test [12], 54.3%. Besides, the growth in test [13] is 27%; in test [14] it was 15.7%; in test [15], 8.54% (active); in [16], -33.1% (active); in [17] it was 93.5%; in test [18], 9.96% (active).
Consider `COc1ccc(C2c3sc4c(C)cccc4c3Oc3nc(CC(=O)Nc4ccccc4)[nH]c(=O)c32)cc1` (configuration not stated), for which the growth is 62.7% in test [1]; 89.5% in [2]; 99.8% in test [3]; 88.7% in test [4]; 65% in test [5]; 85.8% in test [6]. Also, the growth in [7] is 47.9%; in test [8], 93.9%; in test [9], 87.8%; in test [10] it was 38.7%; in [11], 84.4%; in test [13], 33.7%. Also, the growth is 74.9% in [14]; 55.6% in test [15]; 73.6% in test [16]; 93.8% in test [17]; 92.7% in [18].

Values taken from PubChem BioAssay (NCI).
